Coupling enz – qHTS Assay for Inhibitors of Fructose-1,6-bisphosphate Aldolase from Giardia Lamblia: Coupling assay counterscreen. activity change, negative = inhibition, % at 58.2 µM, hits read low. coupling enzyme system counterscreen, AmpLite Red fluorescence. 290,000 compounds, 0.67% hits. AID 2472, 2010; in the data active means activity change below about -30%
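First, compound is pin-transferred into glyceraldehyde-3-phosphate coupling-enzyme reagent at 57.5 uM final and held 10 min at RT. Next, substrate, coupling system and AmpLite Red are added. After 20 min RT, fluorescence (525/598 nm) is read.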
VP16 counter – VP16 counterscreen qHTS for inhibitors of ROR gamma transcriptional activity; Drosophila S2 Gal4-VP16 UAS-luciferase, luminescence, 20 h; Potency, µM (titrated, usually from 53.6 µM), usual class: inhibitors; 310,000 compounds, 3.5% hits; AID 2546, 2010;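 further: Gal4-VP16 expression switched on by copper sulfate through the metallothionein promoter; nearly all actives have a fitted effect of over 50% in size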
TSHR antagonist – Antagonists of the Thyroid Stimulating Hormone Receptor: HTS campaign; Thyrotropin receptor (Homo sapiens), P16473; activity change, negative = inhibition, % at 11.5 µM; 330,000 compounds, 0.2% hits; TSHR-expressing cells, TSH-stimulated cAMP HTRF, 2 h; stronger effect = lower value; AID 504810, 2011;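 active means activity change below a set negative limit, meaning inhibition stronger than a set level, cut at about -70% in these data; inconclusive means activity change between two set negative limits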
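TSHR-expressing cells, 200/well, pre-treated with compound, then stimulated with EC80 TSH (4nM final) for 2 hours at 37 deg C. cAMP measured by competitive HTRF: anti-cAMP cryptate antibody in lysis buffer plus cAMP-d2, read after 30 minutes at room temperature.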
ELG1 repair inh – qHTS screen for small molecules that inhibit ELG1-dependent DNA repair in human embryonic kidney (HEK293T) cells expressing luciferase-tagged ELG1. HEK293T ELG1-luciferase reporter, luminescence, 16 h; DNA damage induced by 5-fluorouridine. Potency, µM (highest dose often 46.1 µM), most hits filed as inhibitors. 330,000 compounds, 2.3% hits. AID 504467, 2011; further: nearly all actives have a fitted effect of over 55% in size
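Reporter activity after DNA damage by 5-fluorouridine is monitored. Compound-treated cells incubate 16 hr at 37 °C, then ONE-Glo is added for 30 min before luminescence reading.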
RORg inh – qHTS for inhibitors of ROR gamma transcriptional activity; Nuclear receptor ROR-gamma (Mus musculus), P51450; Drosophila S2 Gal4-RORgamma UAS-luciferase reporter, 20 h; Potency, µM (titrated, usually from 53.6 µM), actives largely listed as inhibitors; 310,000 compounds, 5.4% hits; AID 2551, 2010; further: nearly all actives have a fitted effect of over 60% in size
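Stably transfected Drosophila Schneider cells are the test system, with ROR gamma fused to Gal4 and luciferase under UAS control; luminescence is read after 20 hr of 700 uM copper sulfate induction at ambient temperature.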
Of the large screens only hits and unclear results are named; the others gave an inactive call. Rows were chosen to be rich in hits. Some 8% of all compounds tested hit in one or more screens of this group. Unless noted, the call rests on the fitted dose curve; in most records, active means well fitted curve in the direction sought with a large enough effect; inconclusive means small, poorly fitted or top-dose-only effect, or another doubt; inactive means no such curve, though single readings can be large; an effect the other way counts as inactive or inconclusive.

O=C1/C(=C/c2cccnc2)SC(=S)N1CC1CCCO1 (stereo not given)	RORg inh 10µM
Cc1cc(C(=O)NC(=S)Nc2cccc(C(=O)O)c2C)ccc1[N+](=O)[O-]	none
CCc1ccc2c(c1)C1(NN=C(c3cccc4ccccc34)S1)C(=O)N2 (stereo not given)	VP16 counter 2.8µM, RORg inh 2.8µM
O=C(CCCc1c[nH]c2ccccc12)NCc1ccccc1C(F)(F)F	none
Cc1onc(-c2ccccc2)c1C(=O)OCCOc1ccc([N+](=O)[O-])cc1[N+](=O)[O-]	ELG1 repair inh 15µM
CC[C@]12c3[nH]c4cc(CCC(=O)N(C)C)ccc4c3CCN1C(=O)[C@@H](CC(=O)NCCCn1ccnc1)C[C@@H]2C(=O)N1CCN(C(=O)c2ccco2)CC1	ELG1 repair inh inconclusive (no result: Coupling enz, VP16 counter, RORg inh)
CCOC(=O)C1CCN(C(=S)Nc2cc(C)ccc2C)CC1	VP16 counter inconclusive, RORg inh 18µM
Cc1c(/C=C(\C#N)C(=O)NCc2ccccc2)cc(C#N)n1C	none
Clc1cccc(-c2ccc3ncnc(NCc4ccc5c(c4)OCO5)c3c2)c1	none (no result: Coupling enz, VP16 counter, ELG1 repair inh, RORg inh)
CC(C)(C)C1=CC=C(C(C)(C)C)C(=O)C1=O	Coupling enz -59.6
Cc1cc2c([nH]c3ccccc32)c(C)n1	RORg inh 1µM
CN1/C(=C\C(=O)COC(=O)Cn2nnc(-c3ccccc3)n2)C(C)(C)c2ccccc21	VP16 counter 28µM
CCc1ccc2c(c1)c1nnc(NN)nc1n2CC	ELG1 repair inh 16.4µM
Cc1ccc(OCC(=O)c2c(N)n(C)c(=O)n(C)c2=O)c([N+](=O)[O-])n1	none (no result: Coupling enz, VP16 counter, RORg inh)
O=C(Nc1cc(C(F)(F)F)ccc1N1CCOCC1)c1ccccc1F	none (no result: Coupling enz)
O=C(Nc1cccc(S(=O)(=O)N2CCCC2)c1)c1cc(=O)[nH]c2ccccc12	none (no result: Coupling enz, VP16 counter, RORg inh)
Cc1c(OC(C)C(=O)NCc2ccccn2)ccc2c3c(c(=O)oc12)CCCC3 (stereo not given)	ELG1 repair inh inconclusive (no result: Coupling enz)
O=C(c1cc(-c2ccncc2)nc2ccc(Br)cc12)N1CCN(c2ccccn2)CC1	none (no result: TSHR antagonist, ELG1 repair inh)
CC1(C)c2ssc(=S)c2-c2ccccc2N1C(=O)CSC1=NCCS1	RORg inh 11.2µM
CCOC(=O)C1C(=O)OC(C)(C)C1C(CC)C(=O)c1c(C)cc(C)cc1C (stereo not given)	ELG1 repair inh inconclusive
Cc1ccc(NC(=O)Nc2ccccc2F)cc1S(=O)(=O)N1CCOCC1	ELG1 repair inh 20.6µM (no result: Coupling enz, VP16 counter, RORg inh)
Cc1onc(-c2c(Cl)cccc2Cl)c1C(=O)N/N=C(\N)COc1ccc(Cl)cc1	VP16 counter 0.5µM, ELG1 repair inh inconclusive, RORg inh 0.45µM
CC(C)CN1CCN(C(=O)CCc2nnc(Cc3c[nH]c4ccccc34)o2)[C@@H](C)C1=O	ELG1 repair inh inconclusive (no result: Coupling enz)
COc1ccccc1/C=C/C(=O)NCC(=O)N/N=C/c1cc(Br)ccc1OC	ELG1 repair inh inconclusive, RORg inh 13µM
COc1ccc(/C=N/NC(=S)Nc2ccccc2)cc1COc1cccc(C)c1C	VP16 counter 0.71µM, RORg inh 0.35µM
c1ccc(Nc2nnc(-c3cccnc3)s2)cc1	ELG1 repair inh inconclusive
Cc1ccccc1-n1c(-c2ccco2)n[nH]c1=S	VP16 counter inconclusive, RORg inh 11µM
CN(c1ccccc1)S(=O)(=O)c1ccc(Cl)c(C(=O)Nc2nc3ccccc3[nH]2)c1	VP16 counter 7.08µM, ELG1 repair inh 23.1µM, RORg inh 3.98µM
Cc1cccc(OCCCC(=O)Nc2ccc(S(=O)(=O)Nc3nccs3)cc2)c1C	RORg inh inconclusive
CC(=O)NCCNc1ncncc1-c1ccccc1CN(C)C	none (no result: TSHR antagonist, ELG1 repair inh)
Cc1cccc(C2=NN(c3ccccc3)[C@H](CO)[C@H]2c2ccc(Cl)cc2)c1	VP16 counter 39.8µM
CC(C)(C)c1ccc(-c2n[nH]c(=S)n2-c2ccccc2)cc1	VP16 counter 2.8µM, RORg inh 3.2µM
NS(=O)(=O)c1ccc(-c2ccc(/C=N/Nc3ccc(C(=O)O)cc3)o2)cc1	ELG1 repair inh inconclusive, RORg inh 10µM
COc1cccc(/C=N/NC(=O)c2ccc3nc[nH]c3c2)c1O	none
CC(C)N(Cc1cn(C)nc1-c1cccc(Cl)c1)Cc1nccn1C	VP16 counter inconclusive, RORg inh 7.9µM
